Screens as filed in PubChem.
12-hLO inh: 12-hLO (ALOX12) enzyme inhibition; P18054; purified 12-hLO, xylenol orange hydroperoxide absorbance; Potency, µM (top dose mostly 57.1 µM), without a hit: at the highest dose activity change, negative = inhibition, hits mostly inhibitors; hit rate 0.12% among 150,000; AID 1452; active = well fitted curve in the direction sought with a large enough effect; inconclusive = small, poorly fitted or top-dose-only effect, or another doubt; inactive = no such curve, though single readings can be large; an effect the other way counts as inactive or inconclusive; note: potency is the fitted concentration of half-maximal effect; nearly all actives have a fitted effect of over 55% in size
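Purified human 12hLO (150 nM), preincubated 15 min with compound, then 40 uM arachidonic acid for 30 min, room temperature, Hepes pH 7.0 with 0.01% Triton X-100. Hydroperoxide detected by ferrous iron/xylenol orange; 573/405 nm absorbance ratio gives reaction progress.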
HPGD block: HPGD (human) dehydrogenase inhibition | P15428 | purified HPGD, NADH fluorescence kinetic, PGE2 substrate | Potency, µM, without a hit: at the top dose activity change, negative = inhibition, most hits filed as inhibitors | hit rate 4.3% among 150,000; note: potency is the fitted concentration of half-maximal effect
Target sequence (P15428 whole entry, looked up): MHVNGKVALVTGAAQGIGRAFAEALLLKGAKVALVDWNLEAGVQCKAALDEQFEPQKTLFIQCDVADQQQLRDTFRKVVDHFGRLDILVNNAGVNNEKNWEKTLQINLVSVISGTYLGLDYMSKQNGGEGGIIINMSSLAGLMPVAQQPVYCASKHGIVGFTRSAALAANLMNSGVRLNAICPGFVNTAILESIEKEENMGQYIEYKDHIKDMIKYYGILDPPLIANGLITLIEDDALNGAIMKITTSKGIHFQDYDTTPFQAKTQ
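NADH formation kinetics: reaction with 30 uM PGE2 and 1 mM NAD+ (final), 20 nM enzyme, Tris-HCl pH 8 with Tween 20, after 15 min compound preincubation at room temperature. Fluorescence change, last versus first of five reads.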
PNC assembly inh: blocks assembly of the perinucleolar compartment; hit rate 3.1% among 140,000; AID 2417; PC3M PTB-GFP, PNC prevalence imaging, 16 h; stronger effect = lower value; activity change (PNC), negative = inhibition, % at 10 µM;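 active = readout at or below -70, meaning at least 70% loss of cells showing the perinucleolar compartment, a nuclear body marking cancer cells; inconclusive = readout between -30 and a set limit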;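 note: plate controls were DMSO wells for no effect and camptothecin positive control wells for full effect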
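Compounds are pinned in duplicate onto adhered PC3M cells stably expressing GFP-tagged PTB and incubated 16 h at 37 C. Cells are then fixed, nuclei stained with Hoechst, and PNC-positive cells counted.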
IMPase inh: cell-permeable inhibitors of inositol monophosphatase (IMPase); P97697; CHO-M1 cells, IP1 accumulation, HTRF TR-FRET ratio; inhibition (IP1 accumulation), % at 46.1 µM; 120,000 tested, under 10 active; AID 901; active = well fitted curve in the direction sought with a large enough effect in the signal ratio, not every such curve was filed as active; inconclusive = small, poorly fitted or top-dose-only effect, or a change in a side signal; inactive = no such curve, though single readings can be large or run the other way; the % refers to the signal ratio;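 note: cells stimulated with carbachol in lithium chloride buffer; plate controls were DMSO basal wells for no effect and reference inhibitor wells for full effect; higher means more IMPase inhibition seen as more IP1 and lower FRET ratio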
Target sequence (P97697 whole entry, looked up): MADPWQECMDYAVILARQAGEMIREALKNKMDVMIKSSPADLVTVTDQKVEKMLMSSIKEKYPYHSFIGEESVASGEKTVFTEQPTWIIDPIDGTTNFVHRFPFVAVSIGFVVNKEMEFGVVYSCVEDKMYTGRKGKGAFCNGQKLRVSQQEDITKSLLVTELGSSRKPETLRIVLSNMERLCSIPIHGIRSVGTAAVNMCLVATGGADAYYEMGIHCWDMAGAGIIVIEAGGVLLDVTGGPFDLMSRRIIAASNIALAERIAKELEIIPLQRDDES
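Cellular IMPase inhibition is scored as a rise in cytosolic IP1, detected by competitive TR-FRET between d2-labelled IP1 and a europium anti-IP1 antibody. M1-expressing CHO cells were stimulated with carbachol for 30 min at 37C, with lithium (50 mM LiCl) present in the buffer.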
IMPase Li cell: IMPase inhibition in cells with lithium potentiation; CHO-M1 cells, IP1 TR-FRET (IP-One), carbachol + lithium; Potency, µM (series often up to 59.4 µM), inactives show at the highest dose activity, negative = IMPase inhibition, actives largely listed as inhibitors; hit rate 0.35% among 210,000; AID 1457; active = well fitted curve in the direction sought with a large enough effect; inconclusive = small, poorly fitted or top-dose-only effect, or another doubt; inactive = no such curve, though single readings can be large; an effect the other way counts as inactive or inconclusive;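 note: IP1 builds up when IMPase is blocked and the TR-FRET signal falls; potency is the fitted concentration of half-maximal effect; plate controls were basal vehicle for no effect and high inhibitor control for full effect; nearly all actives have a fitted effect of over 50% in size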
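CHO cells stably expressing M1 receptor (2000/well) were cultured 16–30 h, then exposed to compounds with a small lithium addition for 30 min at 37C. IP1 was measured by TR-FRET competition; AC50 from Hill fits.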
ALDH1A1 block: inhibitors of human aldehyde dehydrogenase 1A1. AID 1030. hit rate 7.3% among 220,000. Purified ALDH1A1, NADH fluorescence, propionaldehyde substrate. Potency, µM (titrated, usually from 75.3 µM), for the others: at the top dose activity, negative = inhibition, most hits filed as inhibitors;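 note: potency is the fitted concentration of half-maximal effect; plate controls were no enzyme wells and a reference inhibitor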
Active calls of the source: *; ? = inconclusive; . = no result shown; [ ] = another dose, or the depositor's remark. Compounds with a hit are over-represented: about 11% of the library has one in this group of screens. Unless noted, calls come from the whole dose curve; as a rule, active = well fitted inhibition curve with a large enough effect (not every such curve was filed as active); inconclusive = small, poorly fitted or top-dose-only effect, or another doubt; inactive = no such curve, though single readings can be large or run the other way. Unless noted, % is set by controls: 0 for no effect and ±100 for the full control effect.

SMILES | 12-hLO inh | HPGD block | PNC assembly inh | IMPase inh | IMPase Li cell | ALDH1A1 block
COc1ccc(Oc2ncc3nc(C)c(=O)n(CCC#N)c3n2)cc1 | 6% | -21% | . | . | 10% | ?
CCCc1cc(=O)n2[nH]c(-c3ccc(Br)cc3)cc2n1 | 6% | -17% | -100* | -6 | 3% | -1%
CC1(C)c2ssc(=S)c2-c2ccccc2N1C(=O)c1ccco1 | ? | -9% | 17 | 15 | 23%[38.3 µM] | 0%
CCOc1ccc(NS(=O)(=O)c2ccc3c4c(cccc24)C(=O)N3)cc1 | . | . | . | 9 | . | .
CCC(=O)N1CCc2cc(S(=O)(=O)NCCCN3CCN(Cc4ccccc4)CC3)ccc21 | 0% | -18% | 32 | ? | 81%[38.3 µM] | 18µM*
CCOC(=O)C1=C(C)NC(=O)NC1C (configuration not stated) | 0% | -1% | ? | -11 | 12%[38.3 µM] | 22%
O=S(=O)(O)c1cc(O)c2c(O)c(N=Nc3cccc4ccccc34)c(S(=O)(=O)O)cc2c1 | -3%[11.4 µM] | -13% | . | . | 7% | 6%[13.5 µM]
CC1=C(C(=O)Nc2ccccc2F)C(c2cccs2)NC(=S)N1 (configuration not stated) | . | . | . | . | 1% | 13µM*
Cn1cccc1C(=O)N1CCC2(CC1)CN(Cc1ccc(C#N)cc1)C2 | 3% | -4% | . | . | 23% | -9%
CCOC(=O)CC1=NN(c2ccccc2)C(=O)/C1=C\c1ccc(OC)cc1OC | -7% | 28µM* | -19 | . | 13% | ?
COc1ccc(NC(=O)Nc2cccs2)cc1OC | -19% | -7% | 10 | -4 | 12%[38.3 µM] | 22µM*
COc1ccc(C(=O)N(O)c2ccccc2)cc1 | . | ? | . | . | -1% | -7%
O=C(CCN1CCOCC1)c1ccccc1 | 6% | -23% | 10 | 9 | -3%[38.3 µM] | 0.32µM*
CCOc1ccc(S(=O)(=O)Nc2ccc3c(c2)c(C(C)=O)c(C)n3S(=O)(=O)c2ccc(OCC)cc2)cc1 | . | . | . | 2 | . | .
CCN(CC)c1ccc(-n2c(C)cc(C=O)c2C)cc1 | -19% | 2% | 25 | -3 | 23%[38.3 µM] | 10µM*
COC(=O)N1CCC2(CCCN(Cc3ccccc3)C2)CC1 | 2% | -2% | . | . | 19% | ?
COc1ccc(C(=O)Cc2ccccc2)cc1OC | 1% | -2% | -84* | . | 3% | -9%
COc1ccc(CCNC(=O)CN2CCN(c3cccc(Cl)c3)CC2)cc1OC | -6% | -7% | -91* | 8 | -2%[38.3 µM] | -9%
O=[N+]([O-])c1ccccc1-c1ccc(/C=N/n2cnnc2)o1 | -1% | 16µM* | 47 | -3 | -3%[38.3 µM] | -10%
CC1CCC(C(C)C)C(O)C1 (configuration not stated) | 0%[0.00818 µM] | -8% | . | . | -6% | 8%
O=C(Nc1ccc(Br)c(Cl)c1)C1CC1 | ? | 18µM* | 31 | 8[1.84 µM] | 28%[38.3 µM] | -13%
COc1cc(S(=O)(=O)n2cnc(C)c2)ccc1Br | . | . | . | . | 11% | 0%
CCOC(=O)N/N=C1/C[C@@H](O)[C@@H](O)[C@@H]2[C@@H]3C(=O)N(Cc4ccccc4)C(=O)[C@H]3CC[C@@H]12 | . | . | . | . | . | 6%[13.5 µM]
CCCCNC(=S)N/N=C/c1ccc(OCC(=O)Nc2c(C)cc(C)cc2C)c(OC)c1 | -5% | -24% | -82* | . | 0% | -1%
CCOC(=O)C1=C(C)NC2=C(C(=O)CCC2)C1c1ccc(N(C)C)cc1 (configuration not stated) | -4% | -1% | 30 | -13 | 36%[38.3 µM] | 28µM*
SMILES | 12-hLO inh | HPGD block | PNC assembly inh | IMPase inh | IMPase Li cell | ALDH1A1 block
N#Cc1cnn2c(N)c(-c3ccc(Cl)cc3)cnc12 | . | . | . | . | 11µM* | ?
CCOc1ccc(NCc2nc3ccccc3n2CCOc2ccccc2)cc1 | -6% | -12% | -113* | . | 12% | -13%
O=C1C2=CC[C@H]3C(=O)N(Cc4ccc5c(c4)OCO5)C(=O)[C@@H]3[C@@H]2[C@H](O)[C@@H]2O[C@H]12 | . | . | . | . | . | 3%[13.5 µM]
Cc1ccc(NS(=O)(=O)c2ccc(NC(=O)C3CCCO3)cc2)cc1 (configuration not stated) | -25% | -29% | 38 | 8 | 43%[38.3 µM] | 22µM*
CC1(C)CC(=O)c2cc3c(nc2C1)CC(C)(C)CC3=O | -4% | . | ? | ? | . | 7.1µM*
COc1ccccc1NC(CC(=O)c1ccccc1)C(=O)OCC(=O)c1ccc(Br)cc1 (configuration not stated) | 1% | -10% | 27 | . | 6% | ?
COc1ccccc1N1CCN(CCn2c(=O)c3c(c4ccccc4n3C)n(C)c2=O)CC1 | . | . | . | . | -1% | 15%
O=C(c1cc2ccccc2c(=O)o1)N1CCc2ccccc2C1 | -6% | 25µM* | ? | -2 | 0%[38.3 µM] | 2%
COc1ccccc1NC(CC(=O)c1ccccc1)C(=O)OCC(=O)c1ccc(C)c(C)c1 (configuration not stated) | -11% | -17% | ? | -2 | 4% | 7.1µM*
CCOC(=O)N1CCN(C(=O)c2cc3c(=O)[nH]c4ccccc4c3s2)CC1 | -7% | -20% | -119* | -10 | 4% | ?
C(=Nc1ccc2c(c1)Cc1ccccc1-2)c1ccccn1 | -4%[11.4 µM] | -7% | . | . | 3% | -13%[13.5 µM]
COc1ccc(N2CC(O)=C(c3nc4ccccc4s3)C2=N)c(OC)c1 | -2% | ? | -12 | -2 | 9%[38.3 µM] | -10%
CCCS(=O)(=O)N1CCN(Cc2ccccc2C(F)(F)F)CC1 | -15% | -7% | -11 | 3 | -7%[38.3 µM] | ?
O=C(O)CCn1cc(/C=C\C(=O)c2ccc(Cl)cc2)c(-c2cccc(Br)c2)n1 | -3% | 25µM* | 44 | -1 | 8% | ?
CC(=O)Nc1ccc2nc(C)n(Cc3ccc(Cl)cc3)c(=O)c2c1 | -5% | -22% | -90* | -8 | 3% | 2%
O=C(NNc1ccc([N+](=O)[O-])cc1)C1C2CCCCC21 (configuration not stated) | -3% | -8% | 18 | . | 0% | 25µM*
COc1cc(/C=C2/NC(=O)N(Cc3ccccc3F)C2=O)ccc1O | . | . | . | . | -5% | 6.3µM*
CC1(C)Oc2cc3c(cc2O1)OC(C)(C)O3 | . | . | . | . | . | 8%[13.5 µM]
O=S(=O)(Nc1cc(S(=O)(=O)N2CCOCC2)ccc1N1CCOCC1)c1ccc2c(c1)OCCO2 | . | . | . | . | 4% | -1%
O=C(c1c[nH]c(C(=O)N2CCN(Cc3ccccc3)CC2)c1)C1CCCCC1 | . | . | . | . | 15% | 7.9µM*
Cc1sc2ncnc(OCC(=O)Nc3ccc4c(c3)OCCO4)c2c1C | -8% | -22% | -29 | -3 | -9%[38.3 µM] | 20µM*
O=C(C1CCC1)N1CCc2cc(S(=O)(=O)NC3CCCc4ccccc43)ccc21 (configuration not stated) | 4% | ? | 28 | -1 | 35%[38.3 µM] | -9%
CCC1CCc2c(sc(NC(=O)C3c4ccccc4Oc4ccccc43)c2C(N)=O)C1 (configuration not stated) | -4% | ? | -95* | -5 | -5% | ?
Cn1c(=O)c(C(=O)CCl)c(N)n(CC2CC2)c1=O | -2% | 0% | 33 | . | 1% | 20µM*
CC(C)(C)C(=O)NCC12C=CC(O1)C1C(=O)N(c3ccccc3)C(=O)C12 (configuration not stated) | -1% | 20µM* | 111 | -1 | 3% | 1.4µM*
